Assay outcomes deposited in PubChem BioAssay by National Center for Advancing Translational Sciences (NCATS).
Compounds with a hit are over-represented: about 7.8% of the library has one in this group of screens.
HCMV antiviral = inhibitors of human cytomegalovirus; AID 1259415; actives 4.5% (n = 410,000); activity change, negative = inhibition, % at 57.5 µM; HFF cells, HCMV-luciferase reporter, 72 h; hits give low values; in the data active = activity change below about -60%; inconclusive = no clear call, values can overlap the other calls; inactive = above about -39%
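Inhibition of viral replication was scored as loss of reporter luminescence in HFFs infected with HCMV-luciferase (MOI 1 PFU/cell) for 72 h; compounds tested at 2 doses, normalized to buffer and Salinomycin controls.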
MARV entry inh = inhibitors of Marburg virus binding or cell entry; Potency, µM (highest dose often 37.8 µM), without a hit: at the top dose activity change, negative = inhibition, usual class: inhibitors; actives 1.8% (n = 300,000); Marburg virus pseudotyped entry inhibition, cell reporter; AID 540276; calls by dose curve; tested in HEK293 cells; note: potency is the fitted concentration of half-maximal effect
Lassa entry inh = blocks Lassa virus binding to or entry into cells; Lassa virus pseudotype entry inhibition, cell reporter; Potency, µM (series often up to 37.9 µM), inactives show at the highest dose activity change, negative = inhibition, most hits filed as inhibitors; actives 1.2% (n = 300,000); calls by dose curve; tested in HEK293 cells; note: potency is the fitted concentration of half-maximal effect; nearly all actives have a fitted effect of over 50% in size
HCV inh = inhibitors of hepatitis C virus infection. Huh7.5.1 HCVcc-Cre infection, luciferase reporter, 44 h. Potency, µM (titrated, usually from 41.8 µM), without a hit: at the highest dose activity change, negative = inhibition, hits mostly inhibitors. actives 3.4% (n = 340,000). AID 651820; active = well fitted inhibition curve with a large enough effect; inconclusive = small, poorly fitted or top-dose-only effect, or another doubt; inactive = no such curve, though single readings can be large or run the other way; note: potency is the fitted concentration of half-maximal effect
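1,000 cells/well; 4 h culture; + compound; + HCVcc-Cre (~0.5 moi); 44 h; luciferase substrate, RT 15 min; read 15 sec.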
Vaccinia mCherry = inhibitors of vaccinia virus infection (mCherry reporter signal). Vaccinia virus mCherry reporter infection, fluorescence. Potency, µM (titrated, usually from 36.5 µM), for the others: top-dose activity change, negative = inhibition, hits mostly inhibitors. actives 0.63% (n = 310,000); calls by dose curve; tested in A549 cells; note: potency is the fitted concentration of half-maximal effect; nearly all actives have a fitted effect of over 35% in size
Vaccinia Venus = vaccinia inhibition (Venus reporter); actives 0.46% (n = 330,000); Vaccinia virus Venus reporter expression, fluorescence; Potency, µM (top dose mostly 36.5 µM), for inactives: at the highest dose activity change, negative = inhibition, usual class: inhibitors; calls by dose curve; tested in A549 cells; note: potency is the fitted concentration of half-maximal effect; nearly all actives have a fitted effect of over 30% in size
* marks the source's active call; other numbers are inactive results; [ ] = dose if it differs, or a comment. % is set by controls: 0 for no effect and ±100 for the full control effect.

CC(=O)Nc1cccc(-c2nnc(SCC(=O)c3cc([N+](=O)[O-])ccc3Br)o2)c1 was read as HCMV antiviral -13, MARV entry inh inconclusive, Lassa entry inh 0%[46.1 µM], Vaccinia mCherry inactive and Vaccinia Venus -11%.
For CC(=Nc1ccccc1)C1=C(O)C(Cc2cccc(F)c2)NC1=O (stereo not given) the results were HCMV antiviral -72*, Vaccinia mCherry -12% and Vaccinia Venus inconclusive.
Screening COc1ccc2c(c1)OCC(Cc1ccc(O)c(OC)c1)C2=O (stereo not given) returned Vaccinia mCherry -8% and Vaccinia Venus -22%.
`COc1cccc(C2=NC(C)(CC(=O)NCc3ccccc3F)ON2C)c1` (stereo not given) gave HCMV antiviral -10.
`CCc1nc2cc(C(=O)N(C)CC3CCCN(C)C3)cc(NC(=O)c3ccccc3OC)c2n1C` (stereo not given) gave Vaccinia mCherry -10% and Vaccinia Venus -8%.
For COc1cccc(N2CCN(C(=O)c3cc(-c4ccccc4)nc4c3cnn4C(C)C)CC2)c1 the results were HCMV antiviral 0 and HCV inh 11µM*.
For COc1ccc(-n2nc3c(c2NC(=O)C(=O)N2CCN(C)CC2)CSC3)cc1 the results were HCMV antiviral -5, Lassa entry inh 20%[46.1 µM], Vaccinia mCherry -7% and Vaccinia Venus -7%.
CCOC(=O)C1(Cc2ccc(Cl)cc2)CCN(C(C)Cc2ccc(O)c(OC)c2)CC1 (stereo not given) was read as HCMV antiviral -63* and HCV inh 10µM*.
Screening O=C1C(=O)N(C2CCN(C(=O)c3ccc(Cl)cc3)CC2)CCN1Cc1ccc(F)cc1 returned HCMV antiviral 16, Lassa entry inh 6%[46.1 µM], Vaccinia mCherry -8% and Vaccinia Venus 5%.
Screening O=C(CN1C(=O)c2ccccc2C1=O)Oc1ccc(Cl)cc1 returned HCMV antiviral -5, MARV entry inh -3%[46.1 µM], Lassa entry inh 7%[46.1 µM], HCV inh 7%, Vaccinia mCherry inactive and Vaccinia Venus -15%.
Screening FC(F)(F)c1nnc2c(Sc3ccccc3)nc3ccc(Cl)cc3n12 returned HCMV antiviral -103*, MARV entry inh inconclusive, Lassa entry inh inconclusive and HCV inh 11µM*.
`CCOC(=O)c1cnc2ccccc2c1Nc1ccc2c(c1)OCCO2` gave HCMV antiviral -70*, MARV entry inh -29%, Lassa entry inh -25%, HCV inh inconclusive, Vaccinia mCherry inactive and Vaccinia Venus -13%.
`COc1cc(Cl)c(C)cc1NC(=O)CSc1ccc(C)cc1` gave HCMV antiviral 50, MARV entry inh -25%, Lassa entry inh 14% and HCV inh inconclusive.
For COc1cccc(CNC(=O)C2CCN(C(=O)c3sccc3-n3cccc3)CC2)c1 the results were HCMV antiviral -21, MARV entry inh -17%[46.1 µM], Vaccinia mCherry -11% and Vaccinia Venus -4%.
For CS(=O)(=O)c1cccc(C(=O)Nc2ccc(-c3nc4ccccc4[nH]3)cc2)c1 the results were HCMV antiviral -65*, MARV entry inh inconclusive, Lassa entry inh -15%[46.1 µM], HCV inh inconclusive, Vaccinia mCherry inconclusive and Vaccinia Venus inconclusive.
`Cc1ccc2nc(N3CCC(C(=O)NC4CCCCC4)CC3)sc2c1` gave HCMV antiviral -14, HCV inh inconclusive, Vaccinia mCherry -2%[7.34 µM] and Vaccinia Venus 10%[7.34 µM].
Screening CC1=CC(C)(C)NC(=S)N1c1cccc2ccccc12 returned HCMV antiviral -100*, MARV entry inh -13%, Lassa entry inh -1%, HCV inh 26% and Vaccinia Venus -21%.
C=CCNC(=O)C1CC1(c1cccc(C)c1)c1cccc(C)c1 (stereo not given) was read as HCMV antiviral 0, MARV entry inh -25%[46.1 µM], Lassa entry inh 4%, HCV inh 22%, Vaccinia mCherry -17% and Vaccinia Venus -15%.
Cc1nc(NC(=O)C2CC2)sc1C(=O)Nc1ccccc1Cl was read as HCMV antiviral -104* and HCV inh inconclusive.
For COc1ccc(C2=Nn3c(nnc3-c3ccc(OC)cc3)SC2)cc1 the results were HCMV antiviral -101*, MARV entry inh inconclusive, Lassa entry inh 1.3µM* and HCV inh 3.5µM*.
Screening Oc1ccc(/C=C/c2cc(O)cc(O)c2)cc1 returned HCMV antiviral 64, MARV entry inh 3.2µM*, Lassa entry inh 7.3µM*, HCV inh -7%[8.37 µM], Vaccinia mCherry inconclusive and Vaccinia Venus -8%.
`CC(C)=CCN1C(=O)[C@]2(O[C@H](COc3ccccc3)CC3=C2CCC3)c2ccccc21` gave MARV entry inh -5%[14.2 µM].
Screening CCN(CCCC(=O)c1ccc(F)cc1)CCc1ccccc1 returned HCMV antiviral -9, MARV entry inh 3.5µM*, Lassa entry inh inconclusive, HCV inh 19%, Vaccinia mCherry -18% and Vaccinia Venus -20%.
For COCCNc1nc(Nc2ccc(C)cc2C)c2sccc2n1 the results were HCMV antiviral -76*, Vaccinia mCherry -11% and Vaccinia Venus -29%.
`COc1ccc(-c2cccc(NS(=O)(=O)c3cc(C)c(Cl)cc3C)c2)nn1` gave HCMV antiviral -17, Lassa entry inh -20%[46.1 µM], Vaccinia mCherry -6% and Vaccinia Venus -10%.
Screening CCn1c(=O)n(CC)c2cc(N3CCCC3)c(NC(=O)Nc3cc(C)cc(C)c3)cc21 returned HCMV antiviral -24, Lassa entry inh -12%[46.1 µM], Vaccinia mCherry inconclusive and Vaccinia Venus inconclusive.
COc1cccc(C(=O)N2CCc3c(C(=O)NC(C)c4ccco4)c(OC)cc(=O)n3CC2)c1OC (stereo not given) was read as Vaccinia mCherry -4% and Vaccinia Venus 8%.
Cc1cc(=O)n2[nH]c(-c3ccc(C(C)(C)C)cc3)cc2n1 was read as HCMV antiviral -63*, MARV entry inh inconclusive, Lassa entry inh inconclusive and HCV inh 10µM*.
For COc1cc(OC)c(N(C)S(=O)(=O)c2cccc(C(=O)OCC(=O)c3c[nH]c4ccccc34)c2)cc1Cl the results were HCMV antiviral inconclusive, MARV entry inh inconclusive, Lassa entry inh inconclusive, HCV inh inconclusive, Vaccinia mCherry -25% and Vaccinia Venus -25%.
